Screening data as filed in PubChem BioAssay.
Sampled rows, rich in hits. Any-hit rate of the full collection: about 22%.
CYP2C19 inhib: human CYP2C19 inhibition | CYP2C19 Supersomes, luciferin-H EGE luminescence, 30 min | 96,000 tested, 21% active | inhibition, % at 5 µM;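 active = CYP2C19 inhibition above a set limit at 5 µM in the primary screen, cut at about 50% in these data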;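 note: plate controls were negative control wells for no effect and 2.5 mM tranylcypromine positive control for full effect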
Target sequence (P33261 whole entry, looked up): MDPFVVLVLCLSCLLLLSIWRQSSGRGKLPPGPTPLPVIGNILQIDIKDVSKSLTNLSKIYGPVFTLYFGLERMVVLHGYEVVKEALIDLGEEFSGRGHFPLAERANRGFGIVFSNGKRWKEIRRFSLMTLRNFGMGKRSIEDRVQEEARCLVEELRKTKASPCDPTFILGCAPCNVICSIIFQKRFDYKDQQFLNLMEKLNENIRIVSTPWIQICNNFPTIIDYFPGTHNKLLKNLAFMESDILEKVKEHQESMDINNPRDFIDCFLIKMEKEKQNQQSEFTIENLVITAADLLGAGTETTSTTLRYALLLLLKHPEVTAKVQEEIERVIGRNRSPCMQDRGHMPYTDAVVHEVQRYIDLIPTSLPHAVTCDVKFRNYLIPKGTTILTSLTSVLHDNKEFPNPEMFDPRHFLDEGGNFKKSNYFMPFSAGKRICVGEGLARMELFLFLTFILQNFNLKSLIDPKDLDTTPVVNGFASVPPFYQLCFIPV
CYP2C19 act: activators of human cytochrome P450 2C19; activation factor at 5 µM; recombinant CYP2C19, luciferin-H EGE luminescence; stronger effect = higher value; 0 = fully inhibited enzyme, 1 = untreated enzyme; 96,000 tested, under 10 active;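 active = activation factor of at least 2 at 5 µM in the primary screen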;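 note: 0 = wells with 2.5 mM tranylcypromine and 1 = vehicle-only wells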
cytoskel mod: alters cytoskeleton assembly in HUVEC cells; HUVEC TNFa F-actin phalloidin imaging, high content; inhibition, % at 2 µM; 91,000 tested, 0.18% active; AID 836;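 active = inhibition above the batch mean plus 3 SD and confirmed as a hit by visual image inspection, cut at about 30% in these data, passing the limit was not always enough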
CYP2C9 inhib: inhibitors of human CYP2C9. inhibition, % at 5 µM. CYP2C9 Supersomes, luciferin-H conversion, luminescence. 96,000 tested, 20% active. P11712;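 active = blocking of liver enzyme CYP2C9 beyond about 50% at 5 µM, limit read from the data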
E-sel TNF inh: TNF alpha driven E-selectin expression inhibition | AID 1246 | HUVEC TNFa-induced E-selectin immunofluorescence, high content | inhibition, % at 2 µM | 120,000 tested, 0.71% active;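 active = inhibition above the batch mean plus 3 SD, and confirmed as a hit on visual image review, cut at about 43% in these data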;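 note: 0% = TNF-stimulated DMSO wells and 100% = unstimulated control wells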
CYP2C9 activ: increases human cytochrome P450 2C9 activity. P11712. recombinant CYP2C9, luciferin-H conversion, luminescence; stronger effect = higher value; factor 1 = untreated enzyme, 0 = blocked. activation factor at 5 µM. 96,000 tested, 1.4% active. AID 1024;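 active = activation factor of 2 or more for CYP2C9 at a 5 µM dose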;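 note: 0 = sulfaphenazole-blocked wells and 1 = vehicle-only wells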
* hit, by the source's call; . = no result given.

SMILES	CYP2C19 inhib	CYP2C19 act	cytoskel mod	CYP2C9 inhib	E-sel TNF inh	CYP2C9 activ
Cc1cccc(NC(=O)c2cc3n(n2)C(C(F)(F)F)CC(c2ccc4c(c2)OCO4)N3)c1 (configuration not stated)	39	0.6	1	87*	-2	0.1
O=C(C(Cl)Cl)N1c2ccccc2OCC1c1ccccc1 (configuration not stated)	78*	0.2	-13	75*	11	0.2
CCN(CC)CCNc1nc(-c2ccccc2)c2c(c1C#N)CC(C)(C)OC2	11	0.9	3	29	3	0.7
COc1ccc(-c2nc3ncccn3c2Nc2ccc3c(c2)OCCO3)cc1	-17	1.2	6	-7	-4	1.1
O=c1[nH]c(N2CCN(c3ccccc3)CC2)nc2c1CCCC2	-6	1.1	4	-14	-24	1.1
COCCn1c(SCC(=O)Nc2cccc(S(N)(=O)=O)c2)nc2ccccc21	31	0.7	-25	18	-17	0.8
Nn1c(=O)c2ccccc2n2c(SCc3ccccc3)nnc12	-11	1.1	-9	0	-3	1
CC(CC(=O)O)CC1=NS(=O)(=O)c2ccccc2N1 (configuration not stated)	5	1	.	4	22	1
Cc1onc(-c2ccccc2Cl)c1C(=O)NCc1cccnc1	36	0.6	.	-4	-16	1
O=C(O)c1ccc(-c2ccc(Cl)cc2Cl)o1	-7	1.1	-15	32	61*	0.7
CCOC(=O)C1=C(C)N=C2SC(C)C(=O)N2C1c1cccc(F)c1 (configuration not stated)	25	0.8	4	25	11	0.8
Cc1cc(C(=O)NCCC(c2ccccc2)c2ccccc2)c(C)o1	93*	0.1	8	98*	2	0
COc1ccccc1NC(=O)COc1cc(C)nc(C(C)C)n1	4	1	-5	5	-23	1
COc1ccccc1OCCNC(=O)c1cc(SC)ccc1Cl	.	.	.	.	17	.
O=C(Nc1cccc(-c2nc3ncccc3o2)c1)c1cc2ccccc2o1	26	0.7	.	89*	21	0.1
O=C(Cc1ccccc1)Nc1c2c(nn1-c1cccc(Cl)c1)CS(=O)(=O)C2	55*	0.4	-2	24	.	0.8
O=C(c1csc2c1CCCCC2)N1CCN(c2ncccn2)CC1	88*	0.1	20	89*	-2	0.1
Cc1nc2ccccc2n1C(=O)c1cc(-c2ccc(Br)cc2)nc2ccccc12	17	0.8	16	79*	-26	0.2
COc1cc(C2C3C(=O)N(Cc4ccccc4)C(=O)C3ON2c2ccccc2)cc(OC)c1OC (configuration not stated)	57*	0.4	2	26	-3	0.7
COc1ccc(-c2nc(-c3ccc(NC(=O)c4ccc(Br)o4)cc3)no2)cc1OC	29	0.7	-7	37	.	0.6
O=C(CCCn1c(=S)[nH]c2cc3c(cc2c1=O)OCO3)N1CCc2ccccc2C1	38	0.6	7	57*	-11	0.4
CCOC(=O)CC(=O)CSc1ccc2nnc(-c3ccc(C)cc3)n2n1	14	0.9	12	55*	.	0.5
O=C1NC2(CCc3ccccc32)C(=O)N1CCOc1ccc(Cl)cc1 (configuration not stated)	6	0.9	15	77*	0	0.2
C=CCn1c(SCC(=O)NC2CCCCC2)nnc1C(C)NC(=O)c1cccs1 (configuration not stated)	-7	1.1	-4	-14	-17	1.1
CCn1cc(/C=C/C(=O)Nc2c(C)nn(Cc3ccccc3C)c2C)cn1	.	.	.	.	0	.
SMILES	CYP2C19 inhib	CYP2C19 act	cytoskel mod	CYP2C9 inhib	E-sel TNF inh	CYP2C9 activ
C=CCNC(=S)NNC(=O)c1ccc(OCC)cc1	1	1	13	6	53*	0.9
CC(C)(C)c1ccc(/C=N/NC(=O)Cc2c[nH]c3ccccc23)cc1	28	0.7	12	74*	19	0.3
CCC(=O)Nc1ccc(OCc2nc3ccccc3s2)cc1	.	.	.	.	-39	.
COC(=O)c1[nH]c2cccc(OC)c2c1NC(=O)CCN1CCC(C)CC1	-1	1	11	-4	.	1
CCCc1ccc(Oc2c(-c3ccc(O)c(C)c3O)n[nH]c2C)cc1	100*	0	.	98*	-91	0
Cc1c(Br)c([N+](=O)[O-])nn1CC(=O)NCc1cccnc1	90*	0.1	-1	68*	17	0.3
CCCCNC(=O)CC1Nc2ccccc2NC1=O (configuration not stated)	-18	1.2	.	-17	-69	1.2
Cc1ccc(N2C(=O)C(NC(=O)c3ccccc3)(C(F)(F)F)C3=C2CC(C)(C)CC3=O)cc1 (configuration not stated)	.	.	.	.	5	.
O=C(Nc1nc(-c2ccccc2)cs1)C1CCCN(S(=O)(=O)c2cccc([N+](=O)[O-])c2)C1 (configuration not stated)	48	0.5	-11	62*	-2	0.4
COc1ccc(C2C(C#N)=C(N)N(c3sc4c(c3C#N)CCCC4)C3=C2C(=O)CC(C)(C)C3)cc1OC (configuration not stated)	62*	0.4	6	86*	-3	0.1
COc1cc2c(C(=O)N3CCN(C)CC3)c(C)oc2cc1Br	35	0.7	-31	5	-3	0.9
COc1ccc(C(=O)N2CCN(c3nc4cc(C)ccc4cc3C#N)CC2)c(OC)c1	-2	1	-6	55*	1	0.4
CCOc1ccc(NC(=O)CN(C)c2ccc(S(=O)(=O)N(C(C)C)C(C)C)cn2)cc1OCC	35	0.6	-6	57*	-6	0.4
COc1ccc(C(=O)NCCSCc2ccco2)cc1OC	37	0.6	3	-6	-23	1.1
CC(C)c1ccc(N(CC(=O)Nc2ccc(S(=O)(=O)N3CCOCC3)cc2)S(C)(=O)=O)cc1	73*	0.3	12	90*	13	0.1
COc1ccc(-c2[nH]nc3c2C(c2ccc(OC(=O)N4CCOCC4)cc2)C(C#N)=C(N)O3)cc1 (configuration not stated)	.	.	.	.	-24	.
CC(C)Sc1nc2c(c(=O)n1C)SC(C)C2 (configuration not stated)	18	0.8	.	41	-53	0.6
Clc1ccc(Sc2ccc(/C=N/n3cnnc3)o2)cc1	77*	0.2	24	48	-2	0.5
CCn1c(SCC(=O)N2CCCC2)nnc1-c1ccc(N)cc1	.	.	-4	.	3	.
Cc1cccc(C2=NNC(=O)C(c3ccc(Cl)cc3)C2)c1 (configuration not stated)	.	.	.	.	3	.
COC(=O)c1nc2ccccn2c1F	.	.	.	.	-12	.
COc1ccc([C@@H]2[C@H]3C(=O)N(c4cccc(C(F)(F)F)c4)C(=O)[C@H]3ON2C)cc1	55*	0.5	6	37	.	0.6
COC(=O)c1ccccc1NC(=O)CN(C)S(=O)(=O)c1cc(C)ccc1OC	94*	0.1	-3	67*	16	0.3
Cc1ccc(S(=O)(=O)C(C)C(=O)c2ccc3c(c2)OCCO3)cc1 (configuration not stated)	87*	0.1	7	-13	-19	1.1
O=C(NCCC1=CCCCC1)C1CCCN(c2nc3ccccc3o2)C1 (configuration not stated)	45	0.6	16	51*	.	0.5
CN(C)c1ccc(P(=O)(OCc2ccccc2)C(O)c2cccnc2)cc1 (configuration not stated)	48	0.5	10	58*	1	0.4
CCC(=O)N1CCN(c2ccc(NC(=O)c3ccc(Br)o3)cc2)CC1	.	.	.	.	6	.
CS(=O)(=O)N(CC(=O)NCCSc1ccc(Cl)cc1)c1ccc2c(c1)OCO2	69*	0.3	8	62*	-15	0.4
